VCAM1 TNFa pot: potentiators of TNFa-induced VCAM1 expression, primary screen, imaging, HUVEC, TNFa stimulus, immunofluorescence. 93,000 compounds, 0.19% hits. AID 808, 2007. activation, % at 2 µM. HUVEC TNFa-stimulated VCAM-1 immunofluorescence, high-content imaging; scaled per plate to unstimulated/TNFa-only wells;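 active = activation above the screen mean plus 3 SD, with well images confirming the hit on visual review, cut at about 28% in these data, passing the limit was not always enough; inconclusive = activation above that limit but images do not confirm it; inactive = activation not above that limit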;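 also: signal is the number of cytoplasmic VCAM-1 stained grains per positive cell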
VCAM1 pot conf: potentiators of TNFa-induced VCAM1 expression, confirmation, imaging, HUVEC, triplicate retest; 230 tested, under 10 active; activation, % at 2 µM; shares compounds with VCAM1 TNFa pot; AID 1034, 2008; HUVEC TNFa-stimulated VCAM-1 immunofluorescence imaging;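 active = activation above 30% in triplicate retests at 2 µM, then confirmed by visual review of the well images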;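 also: scaled per plate between unstimulated and TNFa-stimulated DMSO control wells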
The depositor's hits bear a star; u = inconclusive. The entries come from a sample that favours hits as a whole.

SMILES	VCAM1 TNFa pot	others
CCOC(=O)CC(=O)CSc1nc2c(C)c(C)ccc2cc1C	51*	VCAM1 pot conf=-10
COc1ccc(NC(=O)/C(Cl)=C(/Cl)S(=O)(=O)Cc2ccc(C)cc2)cn1	-51
COc1ccc(CCC(C)NC2C3CC4CC(C3)CC2C4)cc1 (stereo not drawn)	-1
Cn1c(Cn2nnc3ccccc32)nnc1SCC(=O)N1CCc2ccccc21	7
CCOC(=O)CSc1nc(C2CC2)cc(-c2ccc(F)cc2)c1C#N	-9
COc1nc(Nc2ccc(C(C)C)cc2)nc(OC)n1	47*	VCAM1 pot conf=0
O=C(Nc1ccc(-c2nc3cc(Cl)ccc3o2)cc1)C1CCCO1 (stereo not drawn)	34
Cc1cc2n(n1)SC(Nc1ccc(F)c(Cl)c1)N2 (stereo not drawn)	-45
CCSc1nc2ccccc2n1C(=O)/C=C\c1ccc(OC)c(OC)c1	-94
CCc1nc(SCC(=O)c2cccs2)c2oc3ccccc3c2n1	28*	VCAM1 pot conf=-14
COCCNC(=O)C(c1ccccc1C)N(C(=O)Cn1nnc2ccccc21)c1cccnc1 (stereo not drawn)	-2
Cc1ccc(C(=O)Nc2c(-c3cccs3)c(=O)c3ccccc3n2C)cc1	-3
Cc1ccc(OCc2nnc(SCC(=O)N3CCOCC3)n2C)cc1	-15
CCc1nnc(NC(=O)CN2CCOCC2)s1	85*	VCAM1 pot conf=-10
Cc1ccc(S(=O)(=O)N2CCCC(C(=O)NCCc3ccc4c(c3)OCO4)C2)cc1 (stereo not drawn)	-1
COc1ccc(-c2nc(-c3cccc(C)c3)no2)cc1OC	54*	VCAM1 pot conf=-17
CCOC(=O)C(O)(CC(=O)c1ccc(OC)cc1)C(F)(F)F (stereo not drawn)	5
COc1ccc2oc(=O)c(C(=O)N3CCN(c4ccccc4)CC3)cc2c1	83*	VCAM1 pot conf=-9
Cc1cccc(C2Nc3ccccc3C(=O)N2c2ccc(F)cc2)n1 (stereo not drawn)	7
O=C(NCCN1CCOCC1)Nc1ccc(Cl)cc1Cl	1
COc1ccc(C(C#N)(CCC#N)CCC#N)cc1OC	37*	VCAM1 pot conf=-19
Cn1cnnc1SCC(=O)Nc1ccccc1C(=O)NC1CC1	36*	VCAM1 pot conf=-13
COc1cccc(-c2ccc(-c3noc(-c4cccs4)n3)c(OC)n2)c1	1
Clc1ccc2nc(C3CCN(Cc4nnnn4C4CCCCC4)CC3)[nH]c2c1	60*	VCAM1 pot conf=-4
C1CCc2c(nnc3c2-c2nonc2CC3)C1	5
SMILES	VCAM1 TNFa pot	others
COC(=O)c1cccc(NC(=O)C2C3CCC(C3)C2C(=O)O)c1 (stereo not drawn)	2
C=CCNc1ncnc2c1[nH]c1ccc(Cl)cc12	-6
Cc1cc(C)c2cc(CN(Cc3ccc4c(c3)OCO4)Cc3nnnn3Cc3ccco3)c(=O)[nH]c2c1	54*	VCAM1 pot conf=-5
CCOC(=O)c1cc(NC(=O)c2c(C)noc2C)cc(C(=O)OCC)c1	1
COc1cccc(C2CC(=O)NC3=C2C(=O)CCC3)c1 (stereo not drawn)	7
COc1ccc2c(c1OC)C(=O)OC2Nc1ccccn1 (stereo not drawn)	54*	VCAM1 pot conf=-13
Cc1onc(-c2ccccc2Cl)c1C(=O)Nc1sc2c(c1C(N)=O)CCC(C)C2 (stereo not drawn)	6
COc1ccc2oc(=O)c(C(=O)NCc3cccnc3)cc2c1	15
COc1ccc(Cl)cc1NC(=O)N1CCN(S(C)(=O)=O)CC1	-4
CC(C)(C)C(=O)COC(=O)CNC(=O)c1ccc(Oc2ccccc2)cc1	-1
CCOC(=O)Cc1csc(NC(=O)COc2ccccc2OCC)n1	4
COC(=O)C1=C(C(=O)OC)SC(=C2C(=S)C(C)(C)N(C(=O)CC(C)C)c3ccccc32)S1	-8
O=C(NCc1ccco1)C1CCCN1C(=O)NCc1ccccc1 (stereo not drawn)	1
Cn1c(-c2ccc3c(c2)OCO3)cnc1NCc1ccccc1	51*	VCAM1 pot conf=-10
O=S(=O)(NCc1ccccc1)c1ccc(S(=O)(=O)N(Cc2ccccn2)C2CCCC2)cc1	u	VCAM1 pot conf=-13
O=C(CN(Cc1ccc(F)cc1)S(=O)(=O)c1ccccc1)N1CCCCC1	-1
Cc1cccc(NC(=O)c2cccc(N3C(=O)C4C5CCC(C5)C4C3=O)c2)c1C (stereo not drawn)	-2
CCOC(=O)CC(=O)CSc1ccc2nnc(-c3ccc(F)cc3)n2n1	-1
Cc1ccccc1C(=O)c1c[nH]c(C(=O)NCC2CCCO2)c1 (stereo not drawn)	-11
COC(=O)c1ccc(CSc2nc(N3CCOCC3)c3c(c2C#N)CC(C)(C)OC3)o1	-1
CCOC(=O)c1c(C)cccc1OCC(N)=O	-8
CC1=CC(C)(C)N(C(=O)C(C)N2C(=O)c3ccccc3C2=O)c2ccc(C)cc21 (stereo not drawn)	-7
COC(=O)Cn1cc(C(=O)C2CC2)c2ccccc21	54*	VCAM1 pot conf=-11
COc1ccc2c(C)cc(SCC(=O)N3CCOCC3)nc2c1	u	VCAM1 pot conf=-21
CN(c1cccc(NC(=O)CN(c2ccc(C34CC5CC(CC(C5)C3)C4)cc2)S(C)(=O)=O)c1)S(C)(=O)=O	1
SMILES	VCAM1 TNFa pot	others
O=C(CCCOc1ccccc1)Nc1ccc2c(c1)OCCO2	-8
O=C(NC1CC1)c1ccc(S(=O)(=O)NCC2CCCCC2)cc1	-52
CC(C)n1c(CN2CCN(C)CC2)nc2c1c(=O)n(C)c(=O)n2C	-1
CN(CC(=O)Nc1nc2ccccc2s1)S(=O)(=O)c1ccccc1	16
COc1ccc2cc(CN(Cc3cccs3)Cc3nnnn3Cc3ccccc3)c(=O)[nH]c2c1	-1
O=C(CSc1nc2ccccc2[nH]1)Nc1cc(C(F)(F)F)ccc1N1CCOCC1	-3
CS(=O)(=O)N1CCCC(C(=O)NCc2ccc(F)cc2Cl)C1 (stereo not drawn)	-8
COc1ccc(CN(CC(=O)NCC2CCCO2)C(=O)CNS(=O)(=O)c2ccc(C)cc2)cc1 (stereo not drawn)	18
COc1ccccc1N(CC(=O)NCCSc1ccccc1)S(C)(=O)=O	u	VCAM1 pot conf=-1
CCC1=NC(c2ccccc2Cl)N(O)C1(C)C (stereo not drawn)	-59
COc1ccc(NC(=O)CCC(=O)Nc2nnc(C(F)(F)F)s2)c(OC)c1	-16
COc1ccc(CNC(=O)CSc2nc(-c3ccccc3)cc(-c3cccs3)c2C#N)cc1	0
CCCNc1nc(Nc2ccc(C)cc2)nc(N2CCCC2)n1	-16
O=C(CN(C(=O)Cn1nnc(-c2cccs2)n1)c1ccc2c(c1)OCCO2)NC1CCCCC1	56*	VCAM1 pot conf=-18
O=C(NCCCCCCNC(=O)C1CCCC1)C1CCCC1	19
COc1ccc(OC)c(-n2c(C)ccc2-c2ccc(S(C)(=O)=O)cc2)c1	-4
Cc1ccc(-c2nnn(CC(=O)N(Cc3ccco3)C(C(=O)NC3CCCC3)c3cccs3)n2)o1 (stereo not drawn)	-3
O=C(c1cccc(COc2cccc3ccccc23)c1)N1CCCC1	22
CCNc1nc(NCC)nc(N2CC(=O)N(CC(=O)OCC)C2=N)n1	-17
CCNc1nc(NCc2ccccc2)nc(Oc2ccc(=O)[nH]n2)n1	-4
CC(=O)OCc1nc2sc3c(c2c(=O)[nH]1)CCCC3	-1
CCOC(=O)CSc1nc2ccc(C)cc2cc1C#N	-9
COc1ccccc1C(=O)NCc1ccccc1	22
O=C(Oc1ccc2ccc(OC(=O)N3CCOCC3)cc2c1)N1CCOCC1	3
N#CC(C#N)=CC1=C2OC(c3ccccc3)=CC(c3ccccc3)=C2CCC1	-8
SMILES	VCAM1 TNFa pot	others
CCOC(=O)c1ccc(NC(=O)CSc2nnc(COc3ccccc3)n2C)cc1	11
O=C(CSc1ccc2c(c1)OCCO2)NCC1CCCO1 (stereo not drawn)	3
O=Nc1c(O)n(Cc2ccc(Cl)cc2Cl)c2ccccc12	38
CCn1c(SCC(=O)n2nc(C)cc2C)nnc1-c1ccc2c(c1)OCO2	-8
CCN(C(=O)CSc1nc2ccccc2n1CCc1ccccc1)C1CCS(=O)(=O)C1 (stereo not drawn)	0
Cc1cccc(N(CC(N)=O)C2SC(=O)NC2=O)c1 (stereo not drawn)	-6

Screening data: PubChem BioAssay, Columbia University Molecular Screening Center
